PNC inhibitor – inhibitors of perinucleolar compartment assembly; PC3M PTB-GFP, PNC prevalence imaging, 16 h; active compounds read low; 140,000 tested, 3.1% active; activity change (PNC), negative = inhibition, % at 10 µM;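 active means readout at or below -70, meaning at least 70% loss of cells showing the perinucleolar compartment, a nuclear body marking cancer cells; inconclusive means readout between -30 and a set limit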;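 further: plate controls were DMSO wells for no effect and camptothecin positive control wells for full effect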
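PC3M cells stably expressing PTB-GFP, 750–1000 cells/well, treated 16 h at 37 °C with compound (23 nl of library stock), in duplicate. After paraformaldehyde fixation and Hoechst stain, imaged at 20x; PNC prevalence scored by image analysis.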
HPGD inh – HPGD (human) dehydrogenase inhibition | 150,000 tested, 4.3% active | Potency, µM, for the others: at the top dose activity change, negative = inhibition, most hits filed as inhibitors | P15428 | purified HPGD, NADH fluorescence kinetic, PGE2 substrate; further: potency means the concentration at half of the fitted maximal effect
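20 nM HPGD preincubated 15 min at room temperature with compound in 50 mM Tris-HCl pH 8, 0.01% Tween 20. Started with 1 mM NAD+ and 30 uM prostaglandin E2; NADH fluorescence (360/450 nm) read 5 times over 30-s intervals, last minus first.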
ALDH1A1 block – inhibitors of human aldehyde dehydrogenase 1A1; P00352; Purified ALDH1A1, NADH fluorescence, propionaldehyde substrate; Potency, µM (highest dose often 75.3 µM), for the others: at the top dose activity, negative = inhibition, actives largely listed as inhibitors; 220,000 tested, 7.3% active;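 further: potency means the concentration at half of the fitted maximal effect; plate controls were no enzyme wells and a reference inhibitor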
Target sequence (P00352 whole entry, looked up): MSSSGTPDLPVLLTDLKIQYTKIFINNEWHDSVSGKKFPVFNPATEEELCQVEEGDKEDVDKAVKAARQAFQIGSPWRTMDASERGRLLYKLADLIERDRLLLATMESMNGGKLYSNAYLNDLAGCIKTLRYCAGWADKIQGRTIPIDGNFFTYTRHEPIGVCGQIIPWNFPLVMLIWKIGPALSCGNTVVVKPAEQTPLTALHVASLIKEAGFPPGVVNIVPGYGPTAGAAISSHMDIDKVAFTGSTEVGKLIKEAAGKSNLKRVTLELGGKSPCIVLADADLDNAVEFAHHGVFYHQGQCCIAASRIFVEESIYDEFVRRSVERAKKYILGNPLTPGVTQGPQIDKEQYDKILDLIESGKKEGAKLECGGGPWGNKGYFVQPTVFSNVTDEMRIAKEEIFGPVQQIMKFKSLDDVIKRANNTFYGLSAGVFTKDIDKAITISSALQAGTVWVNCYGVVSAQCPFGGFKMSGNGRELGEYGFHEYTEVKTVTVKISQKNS
* = called active by the depositor; ? = inconclusive; nt = no result shown; [ ] = another dose, or the depositor's remark. Compounds with a hit are over-represented: about 11% of the library has one in this group of screens. Unless noted, the call rests on the fitted dose curve; in most records, active means well fitted inhibition curve with a large enough effect (not every such curve was filed as active); inconclusive means small, poorly fitted or top-dose-only effect, or another doubt; inactive means no such curve, though single readings can be large or run the other way. Unless noted, on the % scale 0 is the no-effect control and ±100 the full control effect.

SMILES	PNC inhibitor	HPGD inh	ALDH1A1 block
O=C(O)CCCC(=O)N1CC(=O)Nc2ccccc21	26	0%	-8%
CC(C)=CC(=O)NCCc1ccccc1	-5	20µM*	?
CCc1c(C)sc(NC(=O)c2noc(C)c2[N+](=O)[O-])c1C#N	nt	nt	18µM*
CCOC(=O)C1CCCN(C(=O)COc2ccc(N(C)S(=O)(=O)c3ccc(F)cc3)cc2)C1 (stereo unspecified)	nt	nt	3%
O=C1Nc2ccccc2/C1=N\N=C\C1=C(N2CCOCC2)C(=C\c2ccccc2)/CC1	-26	-7%	10µM*
c1ccc(CNc2nc3ccccc3[nH]2)cc1	-19	-13%	4%
COc1cc2c(cc1NC(=O)CSc1nnc(Cc3cccs3)n1C)oc1ccccc12	?	-17%	14µM*
COC(=O)N1C(c2ccccc2)=Cc2ccccc2C1CC(C)=O (stereo unspecified)	nt	-30%	-5%[13.5 µM]
COc1cc(/C=C2\SC(=S)N(Nc3ncc(C(F)(F)F)cc3Cl)C2=O)ccc1O	28	-12%	-10%
COc1ccc(OC)c(NC(=O)CCN2CCN(c3ccccc3F)CC2)c1	-8	-11%	9%
O=C(CSc1nccn1-c1ccc(F)cc1)Nc1ccc2c(c1)OCO2	?	-15%	?
COc1ccc2c(c1)c(CC(=O)N1CCOCC1)c(C)n2C(=O)c1ccc(Cl)cc1	nt	-20%	7%
O=C(Nc1ccc(Cl)cc1)OCc1cc(-c2ccccc2Cl)on1	105	-4%	4µM*
Cc1ccccc1C(=O)Oc1ccc(Br)cc1C(=S)N1CCCC1	32	-18%	-14%
CCC(C)OC(=O)C1=C(C)NC(=O)CC1c1ccccc1OC (stereo unspecified)	?	-13%	-2%
Cc1ccc(S(=O)(=O)Oc2ccc(/C=C(/NC(=O)c3ccccc3)C(=O)NCCC(=O)O)cc2)cc1	nt	nt	2.5µM*
CCn1nc(C)cc1-c1n[nH]c(=S)n1N	6	-16%	0%
Cc1c(C(=O)O)oc2ccc(S(=O)(=O)NCc3ccc(F)cc3)cc12	0	-20%	-5%
O=S(=O)(Nc1cccc(Cl)c1)c1ccc2oc(=S)[nH]c2c1	nt	nt	1µM*
CCn1c(=S)[nH]c2cc(S(=O)(=O)N3CCCCC3)ccc21	-25	-20%	7.1µM*
c1ccc(Nc2nc3ccccc3[nH]2)nc1	?	32µM*	?
CCOC(=O)N1CCC(n2c(SCC(=O)c3ccccc3)nc3ccsc3c2=O)CC1	-1	-1%	3%
O=C(OCc1ccc2c(c1)OCO2)c1ccc(S(=O)(=O)N2CCCC2)cc1	43	-10%	?
Cc1ccc(-c2nc(N)s[n+]2-c2ccccc2)cc1	35	2.2µM*	7.1µM*
O=C(Cn1cnc2c(cnn2-c2ccc(F)cc2)c1=O)NCc1ccco1	15	-14%	-5%
SMILES	PNC inhibitor	HPGD inh	ALDH1A1 block
OCCSCc1ccccc1	nt	-9%	0%[13.5 µM]
COc1ccc2c(c1)C(=O)c1ccccc1CO2	?	35µM*	4µM*
COc1ccc(Nc2ccc(C(=O)O)cc2[N+](=O)[O-])cc1	11	-20%	-1%
Cc1sc(NC(=S)Nc2ccc(F)cc2)c(C(N)=O)c1C	nt	nt	10µM*
O=C1/C(=C/c2cccnc2)SC(=S)N1CC1CCCO1 (stereo unspecified)	nt	nt	5µM*
CC(=O)C1=C(C)NC2(O)c3ccccc3C(=O)C12O (stereo unspecified)	nt	nt	11µM*
O=C(NC1CCCCC1)C(c1cccs1)N(Cc1cccs1)C(=O)c1ccco1 (stereo unspecified)	-9	-12%	?
CC(C)(C)c1ccc(-c2nc(NCc3cccnc3)c3ccccc3n2)cc1	14	-13%	11%
CCCN(CC1CC1)C(=S)Nc1ccccc1F	nt	nt	-4%
Cc1ccc(S(=O)(=O)Nc2cc(Cl)c(O)cc2C)cc1	20	0%	?
COc1ccc(-n2c(SCC(=O)N3CCCC3)nc3ccccc3c2=O)cc1	nt	nt	28%
Cc1cc(C)nc(/N=C(/NC(=O)Nc2ccc(Cl)c(Cl)c2)Nc2ccccc2)n1	11	-6%	4%
COc1ccc(NC(=O)/C(=C\c2ccc3c(c2)OCO3)NC(C)=O)cc1	16	-17%	-4%
COc1cc(C=O)ccc1OCC(=O)N1CCCC1	nt	nt	-14%
CCCCCC(=O)N(CN1C(=O)CCC1=O)c1ccccc1	38	0%	7%
COc1ccccc1C(C)NC(=O)c1ccc(C)o1 (stereo unspecified)	35	-23%	12%
